# Rows were chosen to be rich in hits. Some 2.2% of all compounds tested hit in one or more screens of this group.
# CHT allo act – allosterically activates the human high affinity choline transporter. Q9GZV3. CHT-expressing cells, membrane potential dye, choline EC20; active compounds read high; LV-AA mutant CHT in HEK293 cells. B-score at 10 µM. 0.49% of 310,000 active;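 active = initial fluorescence not abnormally high and integrated response B-score, plate-corrected, over 3 SD above library mean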
# VLA-4 inh – inhibition in a human VLA-4 binding assay; P13612; VLA-4 expressing cells, ligand binding flow cytometry; inhibition, % (about 7 µM as worked out from the volumes in the protocol); 0.2% of 330,000 active; AID 2557; in the data active = inhibition above about 50%
# CHT inh – inhibits the human high affinity choline transporter. Q9GZV3. CHT-expressing cells, membrane potential dye, choline response; active compounds read low. B-score at 10 µM. 0.86% of 310,000 active;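 active = B-score over 3 SD under the library average, and starting fluorescence ratio not unusually high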;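 note: choline stimulus applied at its EC90 after an EC20 pre-addition; B-score computed on integrated fluorescence ratio after choline addition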
# HIF activator – HIF pathway transcriptional activation | U2OS HRE-luciferase reporter, luminescence; normalized: DMSO 0%, desferrioxamine 100% | activation, % at 7.5 µM (by protocol) | 0.32% of 300,000 active | AID 1910;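 active = mean activation of at least 10% of the iron chelator positive control signal, with at least half of replicates also reaching 10%; inconclusive = mean and replicate majority disagree about reaching 10%; inactive = mean and most replicates under 10%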
# Platelet DG rel – modulates dense granule release in human platelets. inhibition, %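 (compounds screened at 7.5 µM in platelet-rich plasma)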. human platelet-rich plasma, SFLLRN dense granule ATP release, luminescence. 0.22% of 300,000 active. AID 1663;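 active = mean replicate score, as percent of positive control, at or above 50; inconclusive = mean below 50 but at least one replicate at or above 50; inactive = mean and every replicate below 50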
# AI-2 QS modul – modulates the Vibrio harveyi AI-2 quorum sensing system | Vibrio harveyi JMH597 AI-2 luminescence/OD600 ratio, 9 h; active compounds read low; strain lacks LuxN and CqsS sensors; 0 = neutral-control median | activity change, % at 7.5 µM | 0.4% of 300,000 active; in the data active = activity change below about -75%, passing the limit was not always enough; inconclusive = no clear call, values can overlap the other calls;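 note: luminescence divided by OD600 gain over 9 h not by final OD600 alone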
# CHT inh conf – human CHT inhibition, confirmatory screen; 70% of 2,400 active; CHT activity remaining % of control (active compounds read low), % at 10 µM; shares compounds with CHT inh; CHT-expressing cells, choline membrane potential dye; LV-to-AA substituted CHT, HEK293 cells; AID 493221;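 active = choline transporter activity left, mean of duplicates at 10 µM, below buffer-only control mean minus 3 SD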;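 note: depolarization triggered by choline at its EC90 following an EC20 pre-addition; 0% = hemicholinium-3 full block and 100% = buffer-only control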
# HEK293 MPD ctr – CHT inhibitor counter-screen hit in parental HEK293 cells; membrane potential ratio readout (active if shifted either direction beyond buffer ±3SD; no single direction) at 10 µM; membrane potential dye, choline response; active = decrease or increase beyond buffer ±3SD; shares compounds with CHT inh; 4% of 2,400 active;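 note: parental cells lack the transporter so any hit is non-specific; ratio is peak minus trough fluorescence over baseline after EC90 choline challenge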
# An asterisk follows results filed as active; i = inactive; ? = inconclusive; · = no result given.
SMILES,CHT allo act,VLA-4 inh,CHT inh,HIF activator,Platelet DG rel,AI-2 QS modul,CHT inh conf,HEK293 MPD ctr
O=C(NCc1nc(-c2ccccc2)cs1)c1ccccc1,i,-6,-6.5*,2,0,15,71%*,i
Cc1cc2n(n1)C(c1ccc3c(c1)OCO3)Nc1c(C)cccc1-2 (stereo not drawn),i,8,-5.1*,1,-6,29,i,i
Cc1cccc(C(=O)NNC(=O)c2ccc(O)cc2)c1,i,-1,i,0,21,9,·,·
CSC(SC)=C(C#N)C(=O)c1ccccc1,i,14,-5*,1,-31,36,37%*,i
CN1CCN(S(=O)(=O)c2cccc(C(=O)NC3CCCc4ccccc43)c2)CC1 (stereo not drawn),i,4,-5.6*,-2,·,6,51%*,i
CCCCn1c(SCC(=O)Nc2cccc(OC)c2)nc2ccc(N3CCOCC3)cc2c1=O,i,-12,-6*,0,14,-5,62%*,i
CC(CCc1ccccc1)NC(=O)CN1C(=O)NC2(CCCCC2C)C1=O (stereo not drawn),·,-8,·,·,·,·,·,·
Cc1cc(C)c(C#N)c(N)n1,i,8,-8.6*,0,-4,0,i,i
Cc1ccc(-c2csc3ncnc(-n4cnc5ccccc54)c23)cc1,i,5,-7.5*,3,-7,26,24%*,i
Cc1ccc(N2CC(C(=O)Nc3cccnc3)CC2=O)cc1C (stereo not drawn),i,0,i,0,-4,20,·,·
CC(C)[C@H](Nc1ccc(C(F)(F)F)cc1[N+](=O)[O-])C(=O)O,i,-1,i,0,11,13,·,·
Cc1cc(C)n(-c2cccc(C(=O)O)c2)n1,i,5,i,0,-1,12,·,·
Cc1ccccc1NS(=O)(=O)c1ccc(N2CCCC2=O)cc1,i,11,-5*,0,-3,17,i,i
Cc1noc(C)c1C(=O)Nc1sc(C)c(-c2ccccc2)c1C#N,i,-2,-5.2*,0,1,-1,71%*,i
CSCCC(NC(=O)COc1ccccc1)C(=O)N1CCCC(C(F)(F)F)C1 (stereo not drawn),i,-6,i,0,21,6,·,·
Cc1csc2c(N3CCN(C(=S)Nc4ccc(C(F)(F)F)cc4)CC3)ncnc12,i,2,-6.2*,0,1,9,55%*,i
COc1ccc(OC)c(/C=N/Nc2nncn2/N=C/c2cc(OC)ccc2OC)c1,i,-2,i,-1,19,17,·,·
NCCCCCc1nnc(SCc2ccc(Cl)c(Cl)c2)o1,i,25,-5.4*,0,-7,-1,30%*,i
Cc1noc(C)c1COc1ccc(C(=O)NCCc2ccc(S(N)(=O)=O)cc2)cc1,i,-2,i,0,-40,2,·,·
COC(=O)C1=C(C(=O)OC)SC(=C2C(=S)C(C)(C)N(C(=O)C(C)C)c3ccccc32)S1,i,13,i,0,-10,16,·,·
O=C(c1cc2c([nH]c1=O)CCCC2)N1CCc2c([nH]c3ccccc23)C1c1ccccc1F (stereo not drawn),i,3,-12*,0,12,21,30%*,i
O=C(C[n+]1ccccc1)Nc1ccc(Oc2ccccc2)cc1,i,-2,i,1,4,-4,·,·
COc1cc(-c2nnc(SC/C=C/c3ccccc3)n2N)cc(OC)c1OC,i,-7,-5.2*,0,-3,7,67%*,i
Cc1cc(Br)ccc1NC(=O)CN(C)C(=O)c1cc(S(=O)(=O)N(C)C)ccc1N1CCCC1,i,-8,i,0,-3,25,·,·
COC(=O)CC1C(=O)NCCN1C(=S)Nc1ccc(F)cc1 (stereo not drawn),i,4,i,0,0,18,·,·
SMILES,CHT allo act,VLA-4 inh,CHT inh,HIF activator,Platelet DG rel,AI-2 QS modul,CHT inh conf,HEK293 MPD ctr
CCOC(=O)c1cnc2c(C)cc(Cl)cc2c1N1CCN(C)CC1,i,1,-6.4*,-2,5,32,34%*,i
O=c1c2cc(NC(=S)N3CCCCC3)ccc2nc2n1CCCCC2,i,5,i,4,-2,·,·,·
COc1ccc(N2CCN(CCCNC(=O)C(=O)c3c(C)n(C)c4ccccc34)CC2)cc1,i,12,i,0,6,21,·,·
O=C(c1ccc(Cl)cc1)C1CCN(C(=O)c2ccc(F)cc2)CC1,i,11,i,-9,-2,19,·,·
Cc1cc(=O)[nH]c(SCC(=O)c2ccc(C)c(C)c2)n1,i,3,-7.3*,0,2,15,64%*,i
CCCCC(=O)Nc1cc(N(C)C)nc2ccccc12,i,15,i,0,-2,-1,·,·
COc1ccc(C(=O)NNC(=S)NC(=O)c2ccc(OC)cc2)cc1,i,0,i,-4,3,37,·,·
O=[N+]([O-])c1ccc(N2CCCC2)nc1,i,8,i,0,0,12,·,·
COc1ccc(-c2nnn(-c3cc(Cl)cc(Cl)c3)c2N)cc1,i,0,i,1,-10,18,·,·
O=C(COc1ccccc1)N/N=C/c1ccc([N+](=O)[O-])o1,i,0,i,0,20,-20,·,·
COCCNC(=S)N1CCN(c2nc(-c3ccc(Cl)cc3)cs2)CC1,i,44,-7.5*,-1,12,·,i,i
Cc1ccc(S(=O)(=O)N2[C@@H](c3cccc(Cl)c3)C(C(=O)O)=CC[C@H]2c2ccc(Cl)cc2)cc1,i,1,i,·,·,·,·,·
COc1ccc(C(CCN2CCCC2)c2c(OC)cc(OC)c3c(-c4ccccc4)cc(=O)oc23)cc1 (stereo not drawn),i,29,-5.2*,0,-3,24,51%*,i
CCOC(=O)C1=C(COC(=O)c2cccc(NC(C)=O)c2)NC(=O)NC1C (stereo not drawn),i,9,i,0,5,37,·,·
